± gives the standard deviation.
Legend:
Settings in all cases: modulator concentration 10 µM
[1] = system: RAW-Dual (murine macrophage reporter line); experiment: NF-kB reporter (SEAP) activity fold change vs agonist alone; higher = enhanced NF-kB activity
In short: (§1)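 In 384-well plates holding 50 000 RAW-Dual murine macrophage reporter cells per well, compound at 10 μM final was pre-incubated for 1 hour at 37 °C, after which a PRR agonist was added overnight. Supernatant SEAP read with QUANTI-Blue at 620 nm absorbance reported NF-κB, and Lucia luciferase read with QUANTI-Luc luminescence reported IRF. Fold change values come from dividing each reporter signal by the mean of agonist-only control wells on the same plate, averaged over replicate plates with propagated errors.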

[2] = system: RAW-Dual (murine macrophage reporter line); experiment: IRF reporter (Lucia luciferase) activity fold change vs agonist alone; higher = enhanced IRF activity
In short: as §1

[3] = system: RAW-Dual (murine macrophage reporter line); experiment: viability score (confluency relative to resting cells, overnight) (fraction); higher = more viable, active = viable (0.7 or more)
In short: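 RAW-Dual macrophages in 384-well plates were exposed overnight to compound at 10 μM final. Confluency was imaged with IncuCyte, and two confluency masks were generated with IncuCyte software over all imaged wells. The viability score is confluency expressed relative to resting cells. Compounds were called viable if both masks exceeded 70% of resting cells.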

[4] = agonist: CpG ODN 1826 0.5 ug/mL

Compound	NF-kB reporter [1, 4]	NF-kB reporter ([1]; agonist: LPS 0.1 ug/mL)	NF-kB reporter ([1]; agonist: MPLA […])	IRF reporter ([2]; agonist: 3'3'-cGAMP 10 ug/mL)	IRF reporter ([2]; agonist: LPS 0.1 ug/mL)	IRF reporter ([2]; agonist: MPLA […])	viability score [3]
Cc1cc(-c2ccccc2)nnc1NCCN1CCOCC1.Cl.Cl	1.19 ± 0.28	1.04 ± 0.1	1 ± 0.073	0.966 ± 0.049	1.28 ± 0.14	1.27 ± 0.12	0.989 (active)
NC(=O)C1CCCc2c1[nH]c1ccc(Cl)cc21 (stereo unspecified)	1.07 ± 0.15	1.1 ± 0.14	0.878 ± 0.05	0.959 ± 0.044	1.19 ± 0.25	1.24 ± 0.098	0.959 (active)
O=C(Nc1ccc(-c2cn3ccsc3n2)cc1)C1CCCC1	1.14 ± 0.09	1.1 ± 0.15	1.37 ± 0.13	0.69 ± 0.027	1.23 ± 0.18	1.38 ± 0.23	0.962 (active)
Nc1ccccc1NC(=O)c1ccc(CNC(=O)OCc2cccnc2)cc1	2.23 ± 0.17	1.53 ± 0.14	1.96 ± 0.052	0.17 ± 0.033	0.252 ± 0.025	0.298 ± 0.029	0.913 (active)
COC(=O)C1=C(C)NC(C)=C(C(=O)OCC(C)C)C1c1ccccc1[N+](=O)[O-] (stereo unspecified)	0.884 ± 0.092	0.81 ± 0.05	0.748 ± 0.075	0.371 ± 0.017	0.783 ± 0.066	0.562 ± 0.052	0.923 (active)
CN[C@H]1CC[C@@H](c2ccc(Cl)c(Cl)c2)c2ccccc21.Cl	0.407 ± 0.039	0.757 ± 0.049	1.49 ± 0.14	1.18 ± 0.1	1.27 ± 0.084	1.97 ± 0.23	0.258 (inactive)
CCN1CC(CCN2CCOCC2)C(c2ccccc2)(c2ccccc2)C1=O.Cl.O (stereo unspecified)	1 ± 0.15	1.19 ± 0.24	1.79 ± 0.72	0.919 ± 0.028	1.37 ± 0.43	1.03 ± 0.083	1 (active)
CCC(=O)Nc1ccc(S(=O)(=O)N2CCC(Oc3ncnc(CC)c3F)C2)c(C)c1 (stereo unspecified)	1 ± 0.043	1.06 ± 0.087	1.2 ± 0.083	0.919 ± 0.055	1.24 ± 0.21	1.34 ± 0.4	0.992 (active)
COc1ccc(-c2oc(N=Cc3ccccc3O)c(C#N)c2-c2ccc(OC)cc2)cc1	0.895 ± 0.075	1.21 ± 0.079	0.997 ± 0.035	0.921 ± 0.2	1.05 ± 0.089	1.12 ± 0.18	1 (active)
OCCN(CCO)CC(O)Cn1c2ccc(Cl)cc2c2cc(Cl)ccc21 (stereo unspecified)	0.232 ± 0.013	0.503 ± 0.042	0.407 ± 0.024	0.695 ± 0.032	2.78 ± 0.18	1.52 ± 0.18	0.0946 (inactive)
COc1ccc(CCC(=O)NCc2nc(N(C)C)nc(N3CCCCC3)n2)cc1	0.8 ± 0.074	1.11 ± 0.11	0.881 ± 0.033	0.801 ± 0.029	1.01 ± 0.078	0.661 ± 0.12	1 (active)
CCC(C)(C)C(=O)OC1CC(C)C=C2C=CC(C)C(CCC3CC(O)CC(=O)O3)C21 (stereo unspecified)	1.65 ± 0.13	1.56 ± 0.11	1.91 ± 0.18	0.43 ± 0.014	0.918 ± 0.087	0.524 ± 0.11	0.912 (active)
CC(NC(=O)C(=O)Nc1ccc(F)cc1)c1ccccc1 (stereo unspecified)	0.972 ± 0.074	0.984 ± 0.18	0.939 ± 0.097	0.987 ± 0.069	1.22 ± 0.21	1.28 ± 0.2	0.994 (active)
CN1[C@@H]2CC[C@H]1C[C@@H](OC(c1ccccc1)c1ccccc1)C2.CS(=O)(=O)O	0.95 ± 0.13	1.19 ± 0.5	1.48 ± 0.23	0.438 ± 0.013	0.934 ± 0.35	1.53 ± 0.15	–
Cc1ccc(N2C(=O)CC(Nc3ccc(N4CCOCC4)cc3)C2=O)cc1 (stereo unspecified)	1.04 ± 0.11	1.09 ± 0.09	0.823 ± 0.057	0.641 ± 0.016	1.2 ± 0.16	0.908 ± 0.11	1.01 (active)
COc1ccc(C=C(NC(=O)c2cc(OC)c(OC)c(OC)c2)C(=O)NC(C(=O)O)C(C)C)c(OC)c1 (stereo unspecified)	1.01 ± 0.091	0.985 ± 0.055	0.934 ± 0.11	0.908 ± 0.031	1.23 ± 0.18	1.04 ± 0.29	1.02 (active)
CCc1ccc2nc(NCCCN3CCOCC3)sc2c1	0.924 ± 0.057	1.02 ± 0.083	0.971 ± 0.058	0.866 ± 0.04	1.19 ± 0.27	1.3 ± 0.34	0.99 (active)
O=C(O)CCCCCN1C(=O)c2cccc3cccc(c23)C1=O	0.97 ± 0.055	1.05 ± 0.094	0.948 ± 0.06	0.989 ± 0.05	1.35 ± 0.092	1.11 ± 0.1	1.01 (active)
O=C(Nc1ccccn1)NC1CCS(=O)(=O)C1 (stereo unspecified)	0.659 ± 0.37	0.918 ± 0.22	0.748 ± 0.14	0.881 ± 0.12	1.34 ± 0.085	1.23 ± 0.23	0.948 (active)
Nc1nnc(C(=O)O)[nH]1	1.04 ± 0.083	1.14 ± 0.08	1.03 ± 0.043	1.06 ± 0.2	1.03 ± 0.1	1.23 ± 0.19	1 (active)
Cc1cc2nc3sc(=Cc4ccc(F)cc4)c(=O)n3c2cc1C	0.99 ± 0.12	0.932 ± 0.12	1.04 ± 0.097	0.817 ± 0.03	1.07 ± 0.12	1.07 ± 0.13	1.03 (active)
CS(=O)(=O)N1CC(C(=O)N2CCN(c3cccc(Cl)c3Cl)CC2)C1	1.16 ± 0.065	1.08 ± 0.12	0.985 ± 0.027	0.906 ± 0.035	0.935 ± 0.082	0.958 ± 0.13	0.999 (active)
CC1c2cccc(O)c2C(=O)C2=C(O)C3(O)C(=O)C(C(N)=O)=C(O)C(N(C)C)C3C(O)C21.Cl (stereo unspecified)	1.34 ± 0.32	1.15 ± 0.058	1.04 ± 0.074	0.795 ± 0.041	1.14 ± 0.15	1.02 ± 0.12	0.992 (active)
CC(O)C(=O)O.CN1CCN(c2ccc3nc(-c4c(N)c5c(F)cccc5[nH]c4=O)[nH]c3c2)CC1	0.167 ± 0.011	0.107 ± 0.0086	0.294 ± 0.019	2.41 ± 0.23	0.434 ± 0.076	0.506 ± 0.084	0.966 (active)
Cc1ccc2[nH]c3nc(C)cc(C)c3c(=O)c2c1	0.967 ± 0.16	1.08 ± 0.091	0.993 ± 0.12	1.01 ± 0.052	1.25 ± 0.25	1.31 ± 0.21	0.704 (active)
Clc1cccc(Nc2nc(-c3ccccn3)cs2)c1	0.881 ± 0.15	0.379 ± 0.2	0.597 ± 0.18	0.537 ± 0.092	0.658 ± 0.2	0.658 ± 0.23	0.246 (inactive)
